N370S GC mod = inhibits or activates N370S mutant glucocerebrosidase; P04062; N370S GC spleen homogenate, 4MU-glucoside fluorescence; Potency, µM (titrated, usually from 59.4 µM), actives largely listed as inhibitors; 330,000 tested, 0.092% active; AID 2101
aGlu spleen mod = inhibitors or activators of human alpha-glucosidase in spleen homogenate; P10253; human spleen homogenate, 4-MU-alpha-glucoside fluorescence; Potency, µM (doses to about 79.9 µM), usual class: inhibitors; 240,000 tested, 0.006% active; AID 2112
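Human spleen homogenate (1 ug) incubated with compounds and 1 mM 4-methylumbelliferyl-alpha-D-glucopyranoside in pH 5.0 citrate/phosphate buffer, 37 C, 40 min. Stopped at pH 10; 4-MU fluorescence (Ex 365/Em 440 nm); AC50 by Hill fit.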
Lamin A splicing = changes lamin A minigene splicing in HeLa cells; 200,000 tested, 0.01% active; HeLa LMNA splicing GFP/RFP minigene ratio, 48 h; Potency, µM (titrated, usually from 46.1 µM), actives largely listed as inhibitors; AID 1487; active means well fitted inhibition curve with a large enough effect in the signal ratio, with a control signal flat, not every such curve was filed as active; inconclusive means small, poorly fitted or top-dose-only effect, or effect the other way, or a change in a side signal; the % refers to the signal ratio
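S3 HeLa cells stably expressing lamin A-EGFP splicing minigene plus DsRed2, 600 cells/well, 48 h compound exposure at 37C. Laser-scanning cytometry; analysed as GFP (500-530 nm)/RFP (575-640 nm) total intensity ratio; 0.5% DMSO vehicle.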
GAA inhib = alpha-glucosidase (human) inhibition; P10253; purified human GAA, 4-MU-alpha-glucoside fluorescence; Potency, µM (top dose mostly 76.9 µM), most hits filed as inhibitors; 200,000 tested, 0.005% active; AID 1466
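Read-out is 4-methylumbelliferone fluorescence (Ex 365/Em 440 nm) after NaOH/glycine stop at pH 10. Enzyme 4 nM, substrate 400 uM, pH 5.0 citrate buffer, 20 min room temperature; AC50 from Hill-equation concentration-response.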
KinaseGlo FLuc = counter-screen: inhibitors of Kinase-Glo firefly luciferase | Q27757 | Kinase-Glo luciferase, ATP luminescence, 8 min | Potency, µM (series often up to 38.3 µM), hits mostly inhibitors | 200,000 tested, 0.28% active | AID 1379; further: nearly all actives have a fitted effect of over 60% in size
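Inhibition of Kinase-Glo luciferase light generation was assessed at 10 uM ATP in pH 7.2 imidazole buffer, with luminescence measured after eight minutes at ambient temperature.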
GAA glycogen mod = alters human alpha-glucosidase cleavage of glycogen. P10253. recombinant GAA, glycogen substrate, Amplex Red glucose oxidase fluorescence. Potency, µM (top dose mostly 76.4 µM), most hits filed as inhibitors. 300,000 tested, 0.38% active. AID 2100;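 further: the screen sought inhibitors and activators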
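Recombinant human enzyme (4 nM); glycogen substrate; 37 C, 40 min, pH 5.0. Readout: coupled glucose oxidase/Amplex Red fluorescence.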
Each line names hits and unclear results; the compound was inactive in the other large screens. The list is not random: actives were taken first. Their share in the collection is about 0.52%. Unless noted, the call rests on the fitted dose curve; in most records, active means well fitted curve in the direction sought with a large enough effect; inconclusive means small, poorly fitted or top-dose-only effect, or another doubt; inactive means no such curve, though single readings can be large; an effect the other way counts as inactive or inconclusive.

O=C(/C=C/c1ccc(O)c(O)c1)NC(=O)c1ccccc1O	GAA glycogen mod 3.55µM (no result: Lamin A splicing, GAA inhib)
Cc1occc1C(=O)Nc1cc(C(C)(C)C)on1	KinaseGlo FLuc 11µM
Cc1ccc(Cl)cc1N1CCN(C(=O)c2cn(C)c3ccc(S(=O)(=O)N4CCCCC4)cc3c2=O)CC1	none (no result: N370S GC mod, aGlu spleen mod, Lamin A splicing, GAA inhib, KinaseGlo FLuc)
Cc1c2c(c(O)c3c(O)cccc13)C(=O)O[C@H]2C1C(N(C)C)C(O)=C(C(N)=O)C(=O)[C@H]1O (stereo partly specified)	none (no result: Lamin A splicing, GAA inhib, KinaseGlo FLuc, GAA glycogen mod)
O=S(=O)(c1ccc(OCC(O)CN2CCN(c3ccccc3O)CC2)cc1)N1CCOCC1 (stereo unspecified)	Lamin A splicing inconclusive, GAA glycogen mod 6.3µM
Cc1ncoc1C(=O)Nc1ncc([N+](=O)[O-])s1	Lamin A splicing inconclusive, KinaseGlo FLuc 11µM (no result: aGlu spleen mod)
O=C1c2ccccc2C(=O)C1c1nccc2ccccc12	KinaseGlo FLuc 8.91µM
O=C(CSc1ccc2ccccc2c1)N1CCN(c2ccc(O)cc2)CC1	GAA glycogen mod 15.8µM (no result: Lamin A splicing, GAA inhib, KinaseGlo FLuc)
CCOC(=O)c1oc2c(c1C)/C(=N/O)CCC2	KinaseGlo FLuc 11µM
O=C(c1ccc(-n2c(=O)c(=O)[nH]c3ccccc32)cc1)N1CCCN(Cc2ccccc2)CC1	none (no result: N370S GC mod, aGlu spleen mod, Lamin A splicing, GAA inhib, GAA glycogen mod)
CCCCN(C)CCNC(=O)c1cc(-c2ccc(Cl)s2)nc2ccccc12	none (no result: N370S GC mod, aGlu spleen mod, Lamin A splicing, GAA inhib, KinaseGlo FLuc)
COc1ccccc1N1CCN(/N=C/c2cc(OC)c(O)c(OC)c2)CC1	N370S GC mod inconclusive, GAA glycogen mod inconclusive
O=C(O)/C=C/c1ccc(O)c(O)c1	aGlu spleen mod inconclusive, Lamin A splicing inconclusive, GAA glycogen mod 7.94µM
Cc1cccc(NC(=O)c2ccoc2C)n1	KinaseGlo FLuc inconclusive
O=C(NC1(C(F)(F)F)Oc2ccccc2O1)N1CCCC1	Lamin A splicing inconclusive, GAA glycogen mod 7.9µM
O=C(O)CCCCCn1c(SCC(=O)c2ccc(O)c(O)c2)nc2ccsc2c1=O	Lamin A splicing inconclusive
COc1ccccc1N1CCN(/N=C/c2cccc(O)c2)CC1	GAA glycogen mod 9.9µM
Cc1ccn2cc(-c3cc4ccccc4oc3=O)nc2c1	KinaseGlo FLuc 10µM (no result: Lamin A splicing)
Cc1ccc(-c2cc(C(=O)Nc3nccs3)c3ccccc3n2)o1	Lamin A splicing inconclusive
O=C(c1ccc2ccccc2c1)N1CCN(c2ccccn2)CC1	none (no result: aGlu spleen mod, Lamin A splicing, GAA inhib, KinaseGlo FLuc)
CC(C)C[C@H](NC(=O)[C@H](CC(C)C)NC(=O)[C@@H](Cc1c[nH]c2ccccc12)NC(=O)[C@H](Cc1ccccc1)NC(=O)[C@@H](Cc1c[nH]c2ccccc12)NC(=O)[C@H](CCC(N)=O)NC(=O)[C@H](CCC(N)=O)NC(=O)[C@@H]1CCCN1C(=O)[C@H](CCCCN)NC(=O)[C@@H]1CCCN1C(=O)[C@H](N)CCCN=C(N)N)C(N)=O	none (no result: Lamin A splicing, GAA inhib, KinaseGlo FLuc, GAA glycogen mod)
CCOC(=O)CNc1c(-c2ccc(O)cc2)nc2ccc(Cl)cn12	N370S GC mod inconclusive, Lamin A splicing inconclusive, GAA glycogen mod 22.4µM
CCOc1ccc(NC(=O)CC2SC(=O)N(c3ccccc3)C2=O)cc1 (stereo unspecified)	GAA glycogen mod 20µM (no result: Lamin A splicing)
O=C(Nc1ccc(Cl)c(Cl)c1)N(CCCN1CCOCC1)Cc1cccnc1	none (no result: Lamin A splicing, GAA inhib, KinaseGlo FLuc)
CC(=O)Nc1nonc1-c1nnc(SCc2ccc(Cl)cc2)n1C	none (no result: N370S GC mod, aGlu spleen mod, GAA inhib, KinaseGlo FLuc)
C/C(CC(=O)Nc1ccccn1)=N\NC(=O)C(=O)Nc1cccc(C)c1	none
O=S1(=O)CC(O)C(NCc2ccco2)C1 (stereo unspecified)	none
CCOC(=O)C(=O)c1c(-c2ccc(C)cc2)nc2ccccn12	none
CCOC(=O)N1CCN(c2ccc(O)cc2)CC1	Lamin A splicing 12.6µM, GAA glycogen mod 25.1µM
O=c1[nH][nH]cc1C=Nc1ccccc1O	Lamin A splicing inconclusive, GAA glycogen mod inconclusive
COc1ccc(C(=O)Nc2nnc(S(=O)(=O)N3CCCc4ccccc43)s2)cc1	none (no result: N370S GC mod, aGlu spleen mod, GAA inhib, KinaseGlo FLuc)
Nc1ccc2nc(N3CCOCC3)sc2c1	GAA glycogen mod 6.26µM
CCOC(=O)CNc1c(-c2ccc(O)cc2)nc2ccccn12	GAA glycogen mod 35.2µM

Screening data from PubChem BioAssay.
